Out of some 69,000 compounds screened, about 950 (1.4%) showed an effect of 50% or more. The list comes from a sample in which strong results are over-represented; it also holds similar structures and randomly drawn compounds.
System: Mycobacterium tuberculosis
Assay: Cornell M. t heat shock assay; note: in the data most compounds retested in dose-response had high values
Assay type: functional, organism-based
Set-up: dose or concentration left out as unconfirmed

Compound	Percent Effect
CS(=O)(=O)CC(=O)N1C[C@H]2CCC[C@@]2(COCc2ccccn2)C1.O=C(O)C(F)(F)F	1.254%
CC(C)c1cc(C(=O)NC2CCN(CC(N)=O)CC2)nn1C(C)(C)C	17.37%
CN(C)C[C@]12COC[C@H]1CN(C(=O)CCc1ccccc1)C2.O=C(O)C(F)(F)F	-31.23%
Cc1nc2cc(O)nn2c(C)c1CCC(=O)NCCCC(C)C	-0.01064%
CCCNC(=O)NC(=O)CNC(C)(C)c1ccc2c(c1)OCCO2	99.39%
CN(Cc1cc2cc(F)ccc2[nH]1)c1cc(C2CCCNC2)ncn1 (stereo not drawn)	27.99%
O=C(O)C(F)(F)F.O=C(c1cscn1)N1CC[C@@H]2[C@@H]1CCN2C1CCOC1 (stereo partly drawn)	5.753%
Cn1c(CCNc2nccnc2C#N)nc2cc(Cl)ccc21	-3.646%
CC(C)Cc1ccc(C(=O)Cn2cnnc2[S+](C)[O-])cc1 (stereo not drawn)	59.76%
Cc1cc(Nc2cnccn2)cc(C2CCCN2)n1 (stereo not drawn)	-16.58%
CC(NCc1ccc(OCc2nccn2C)cc1)c1cccnc1 (stereo not drawn)	-26.18%
NC(=O)NC(=O)CCN1CCCN(c2nccs2)CC1	91.9%
CCCN(Cc1cnc2ccccc2n1)Cc1ccccc1OC	19.04%
Nc1ccnc(-c2cc(NC3CCNCC3)nc3[nH]ccc23)c1	14.8%
Cc1cc(NCCO)nc(-c2ccccc2O)n1	5.939%
CNc1cc(CCNC(=O)CC(C)C)nc(-c2ccccn2)n1	36.61%
CC(C)COC(=O)N1CC(=O)N(CCc2ccccc2)CC(O)C1 (stereo not drawn)	34.47%
CCSCCNc1nc2c(s1)c(C)nn2C	6.366%
O=C(O)C(F)(F)F.c1cn2c(n1)CN(Cc1ccsc1)CC(Cn1cncn1)C2 (stereo not drawn)	-22.01%
COc1ccc(OCCN2CCC(N3CCNC3=O)CC2)cc1	47.29%
COc1ccc(C)cc1CN1CCC(c2cc3ncccc3cn2)CC1.Cl	102.1%
CCc1cc(N2CCC(NC(=O)CCC3CCCO3)CC2)ncn1 (stereo not drawn)	-18.51%

Compound	Percent Effect
CC1=N[C@@]2(CC[C@@H]3CNC[C@@H]32)C(=O)N1CC(C)C.O=C(O)C(F)(F)F	-9.466%
CN(C)c1nccc(N2CCO[C@H]3CN(Cc4nccn4C)C[C@H]32)n1.O=C(O)C(F)(F)F	-13.16%
Cc1ccc(CN2CCC3(CC2)C(=O)Nc2ccccc23)s1.O=C(O)C(F)(F)F	0.7618%
Cl.O=C(c1cccnc1)N1CCC2(CC1)CNc1c(F)cccc12	4.233%
COc1ccc(NC(=O)N2CCCC2c2ccco2)c(OC)c1 (stereo not drawn)	74.57%
CC(C)N(C)Cc1nnc2n1CCCN(c1ncccn1)C2.O=C(O)C(F)(F)F	11.35%
CSc1nccc(-c2cccc(-c3ccn(CC4COCCO4)n3)c2)n1 (stereo not drawn)	87.01%
CN(C)CCN1C(=O)CCC12CCCN(C(=O)N(C)C)CC2.O=C(O)C(F)(F)F (stereo not drawn)	-13.38%
O=C(c1ccc(-c2cccc3c2CCNC3)o1)N1CCOCC1	23.74%
CCn1c(NCc2ccccc2)nc2c(C)nn(C)c2c1=O	12.91%
Cc1cccnc1NCCNc1cc(C(C)C)nc2ccnn12	97.5%
COCCN1C(=O)C2(CCN(CC3CC3)CC2)c2ccccc21.O=C(O)C(F)(F)F	22.29%
c1ccc(Oc2ccc(OC34CCCN(CC3)C4)cc2)cc1 (stereo not drawn)	98.13%
O=C(c1cnc(-c2ccccn2)s1)N1CCCC(n2cccn2)C1 (stereo not drawn)	-7.844%
Cc1cnn(CC2CCCCN2Cc2nccn2CC(F)(F)F)c1 (stereo not drawn)	52.97%
Cc1noc(C)c1CN1CCN(C(=O)CCn2cncn2)CC1	-3.616%
COc1ccc(-c2nc(CNC(C)Cn3cccn3)cs2)cc1 (stereo not drawn)	58.05%
O=C(O)C(=O)O.c1cncc(CN2CCC(c3ccc4c(c3)OCO4)CC2)c1	-6.288%
O=C(O)Cn1ccc(=O)c2ccc(Cl)cc21	-0.616%
CCNc1ccnc(CN2CCCC2C(=O)Nc2nccs2)c1 (stereo not drawn)	13.04%
Cc1ccc(C(=O)N2CC[C@@H]3CN(C4CCOCC4)CCO[C@@H]3C2)o1.O=C(O)C(F)(F)F	5.788%
CC(C(=O)N1CCCC1)n1nc(-c2cccs2)cc(N)c1=O (stereo not drawn)	-4.273%

Compound	Percent Effect
CC(=O)N1N=C(c2ccccc2)OC1C(=O)NCCc1ccc(Cl)cc1 (stereo not drawn)	7.805%
Cn1ncc2c(=O)[nH]c(CN3CCCC3c3ccsc3)nc21 (stereo not drawn)	-12.54%
COc1ccc(CN2C[C@@H]3CC[C@H](C2)N(S(=O)(=O)C2CC2)C3)cc1	-4.175%
Cc1cc(CN2CCCC2c2noc(C3CC3)n2)c2ccccc2n1 (stereo not drawn)	31.64%
CCOCc1cnc2n1CCN(C(=O)c1ccoc1C)C2C (stereo not drawn)	26.88%
O=C(NC1CC1)[C@@H]1C[C@@H]2CCN(Cc3ccoc3)C[C@@H]2O1.O=C(O)C(F)(F)F	49.9%
Cc1cc(=O)[nH]c(-n2nc(C)c(CCC(=O)NCC(C)C)c2C)n1	98.01%
Cn1cc(N2CC3(CCN(CC4CCC4)CC3)OCC2=O)cn1.O=C(O)C(F)(F)F	10.75%
CC(C)c1nc(N2CCC(N3CCSCC3)CC2)c2cnn(C)c2n1	-6.323%
Cn1cc(NC(=O)CCc2ccsc2)ccc1=O	27.26%
Cc1ccc(N2CCO[C@H]3CN(Cc4cccnc4)C[C@H]32)nn1.O=C(O)C(F)(F)F.O=C(O)C(F)(F)F.O=C(O)C(F)(F)F	-30.09%
CC(C)NC(=O)[C@H]1C[C@@H]2CN(C(=O)NCCc3ccccc3)C[C@H]1O2	-3.811%
Cn1cc(CN(Cc2ccccn2)Cc2ccccc2Cl)cn1	20.97%
Cn1nc(CN2CCCCC(N)C2)c2c(Cl)cccc21 (stereo not drawn)	-3.376%
Cl.Cl.c1ccc(OC[C@@H]2CCC[C@@]23CNCCO3)nc1	-6.285%
Cc1cn2c(n1)C(CNCC1=Cc3ccccc3OC1)CCC2 (stereo not drawn)	28.86%
O=C(c1ccccc1)N1CC[C@H]2C[C@H](c3nnc(C4CC4)o3)O[C@@H]2C1	57.91%
COc1ccccc1N1CCN(Cc2ncc(C)c(OC)c2C)CC1=O	18.05%
Cc1cnn(CC2CCCN2CC(=O)Nc2cc(C)nn2C)c1 (stereo not drawn)	19.4%
Cl.O=c1c2sccc2nc2n1CCN(Cc1cc(F)ccc1F)CC2	0.6259%
c1cnn(CC2CN(Cc3nc(-c4ccsc4)no3)CCO2)c1 (stereo not drawn)	-8.346%
CN(C)C[C@@H]1CN(C2CCN(c3ccccc3Cl)CC2)C[C@@H]1CO	-0.06241%

Compound	Percent Effect
COc1coc(C(=O)Nc2nc(C)cs2)cc1=O	66.21%
Cc1c[nH]c(C2CCCN(Cc3ccccc3C(=O)O)C2)n1.O=CO (stereo not drawn)	-20.14%
O=C(CCN1CCCN(c2nccs2)CC1)Nc1ccccc1	-8.927%
Cc1nc(NCc2noc(C3CCCO3)n2)c2ccsc2n1 (stereo not drawn)	12.93%
Cn1c2c(ccc1=O)CCN(Cc1ccoc1)CC2.O=C(O)C(F)(F)F	-16.65%
CN1C(=O)CCC12CCCN(C(=O)c1ccncc1F)C2.O=C(O)C(F)(F)F (stereo not drawn)	38.17%
CCCOC1CCCN(c2nc(CC)nc3c2cnn3C)C1 (stereo not drawn)	77.82%
CS(=O)(=O)N1CCN(c2cc(N3CCCC3CO)ncn2)CC1 (stereo not drawn)	-0.07305%
O=C(NCc1cccnc1)N1CCc2ncnc(NC3CC3)c2CC1.O=C(O)C(F)(F)F	-0.2594%
CN(Cc1cccnc1)c1nc(-c2ccccn2)nc2c1CCNCC2	7.828%
Cc1nn(-c2cc(Cl)cc(Cl)c2)c(C)c1CCC(=O)O	19.8%
CC(C)C[C@H](N)COc1cccc(F)c1Oc1ccccc1	5.666%
O=C(CCc1ccco1)Nc1cc(C(F)(F)F)c[nH]c1=O	-7.508%
CNC(=O)c1cn2cc(-c3ccccc3Cl)n(CC3CC3)c(=O)c2n1	12.71%
O=C(O)C(F)(F)F.O=C1COC2(CCN(S(=O)(=O)C3CC3)CC2)CN1c1cccnc1	-24.7%
CC[C@H]1CN2CC[C@H]1C[C@@H]2CNC(=O)Nc1ccccc1	-5.923%
Cc1nnc(SCc2ccccn2)s1	4.26%
Cl.NC1CCc2nc(-c3ccncc3)nc(Nc3cccc(F)c3)c2C1 (stereo not drawn)	82.22%
CC(C)c1cc(NC(=O)CN2CCCC2Cn2cncn2)on1 (stereo not drawn)	-8.042%
O=C(NCCCN1CCCCC1)c1ccc(-n2ccc3ccccc32)s1	102.3%
c1cnc(-c2nc(CNCCn3cccn3)cs2)nc1	-0.9429%
Cc1nc(CN2CCc3nc(N4CCCC4)nc(NC(C)C)c3C2)cs1	104.3%

From ChEMBL document CHEMBL3988442, “University of Dundee, Small-Polar-MMV Screening Library” (2021)
